Sampled rows, rich in hits. Any-hit rate of the full collection: about 6%.
Chronic BCR inh – qHTS Assay to Find Inhibitors of Chronic Active B-Cell Receptor Signaling | AID 493014, 2011 | 0.05% of 340,000 active | ABC-DLBCL IkBa-CBG/CBR reporter, luminescence ratio, 4 h | Potency, µM (highest dose often 46.1 µM), without a hit: at the highest dose activity change, negative = inhibition, actives largely listed as inhibitors; active = well fitted inhibition curve with a large enough effect in the signal ratio, with a control signal flat, not every such curve was filed as active; inconclusive = small, poorly fitted or top-dose-only effect, or effect the other way, or a change in a side signal; the % refers to the signal ratio;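 also: potency is read from the fitted curve at half-maximal effect; plate controls were basal doxycycline-induced cells for no effect and cells given 10 µM MG132 for full effect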
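TMD8 human ABC-DLBCL cells with doxycycline-inducible IκBα–green luciferase fusion and unfused red luciferase, in 0.5% FBS medium; compounds up to 46 uM, 4 h at 37C. Green/red luminescence ratio, filter-overlap corrected, fitted to concentration-response curves.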
D1 antag – Antagonist of Human D 1 Dopamine Receptor: qHTS; HEK293 TREx D1 cells, calcium flux, dopamine EC80; stronger effect = lower value; activity change, negative = inhibition, % at 10 µM; 3.2% of 360,000 active; in the data active = activity change below about -30%; also: % is scaled to controls: 0 for no effect and ±100 for the full control effect
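Tetracycline-induced HEK293 T-REx cells with force-coupled D1 receptor were loaded with a no-wash calcium dye. Compound was added after a 10 s baseline and read kinetically for 180 s; EC80 dopamine was then added and calcium flux followed another 180 s.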
DRD3 antagonist – qHTS of D3 Dopamine Receptor Antagonist: qHTS. 2.5% of 360,000 active. AID 652054, 2013. max response, negative = inhibition, %. D3R cells, DiscoveRx beta-arrestin luminescence, antagonist mode; stronger effect = lower value; in the data active = max response below about -50%; inconclusive = no clear call, values can overlap the other calls; also: % is scaled to controls: 0 for no effect and ±100 for the full control effect
Target sequence (P35462 whole entry, looked up): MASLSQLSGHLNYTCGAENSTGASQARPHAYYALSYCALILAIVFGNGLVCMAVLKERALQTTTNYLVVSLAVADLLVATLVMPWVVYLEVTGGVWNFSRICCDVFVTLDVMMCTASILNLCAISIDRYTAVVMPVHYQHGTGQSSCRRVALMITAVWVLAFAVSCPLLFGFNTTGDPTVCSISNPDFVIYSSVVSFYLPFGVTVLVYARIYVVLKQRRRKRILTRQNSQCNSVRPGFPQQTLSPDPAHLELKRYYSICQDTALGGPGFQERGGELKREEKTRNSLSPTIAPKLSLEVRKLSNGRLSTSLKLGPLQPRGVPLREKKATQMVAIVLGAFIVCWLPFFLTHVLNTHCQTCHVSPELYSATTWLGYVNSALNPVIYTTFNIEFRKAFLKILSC
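Cells expressing the human receptor were seeded at 1500 cells/well, incubated overnight at 37 degrees C in 5% CO2, then exposed to library compounds with dopamine controls for 90 minutes at 37 degrees C before luminescent detection.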
D1 agonist – Allosteric Agonists of the Human D1 Dopamine Receptor: qHTS. 1% of 360,000 active. activation, % at 2 µM. HEK293 T-REx D1 cells, calcium flux, agonist mode. D(1A) dopamine receptor (Homo sapiens), P21728. AID 504660, 2011; in the data active = activation above about 30%; also: 0% is about no effect
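Inducible HEK293 T-REx D1 cells, force-coupled to calcium signalling, were plated at 4000 cells/well with tetracycline and held overnight at 30 C. After no-wash calcium dye loading, compound-evoked calcium rise over 180 s flagged agonists.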
DRD3 agonist – qHTS of D3 Dopamine Receptor Agonist: qHTS; D(3) dopamine receptor (Homo sapiens), P35462; D3R DiscoveRx beta-arrestin cells, luminescence, 90 min; max activation, %; 0.58% of 410,000 active; in the data active = max activation above about 30%; also: 0% is about no effect
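Agonist-mode cell screen: cells plated at 1500/well and incubated overnight at 37 °C, then exposed to library compounds for 90 min at 37 °C. Detection reagent was added for 30–60 min at room temperature, and luminescence was read.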
D1 PAM – Potentiators of Human D1 Dopamine Receptor: qHTS. potentiation, % at 10 µM. AID 504651, 2011. HEK293 TREx D1 cells, calcium flux, dopamine EC20 potentiation. 0.036% of 360,000 active. D(1A) dopamine receptor (Homo sapiens), P21728; in the data active = potentiation above about 30%; also: 0% is about no effect
Numbers without * were called inactive; ? = inconclusive; . = not tested or not shown.

SMILES	Chronic BCR inh	D1 antag	DRD3 antagonist	D1 agonist	DRD3 agonist	D1 PAM
CCOCCCNC(=O)C(c1ccc(C)cc1)N(Cc1ccc2c(c1)OCO2)C(=O)c1ccccc1O (stereo not given)	.	-7	.	-1	0	-1
CCOC(=O)c1cnc(-n2nc(C)cc2C)nc1NC	?	5	?	2	1	-4
Cc1cc(C)cc(NC(=O)CCS(=O)(=O)c2ccc3c(c2)oc(=O)n3C)c1	.	-6	.	0	-5	-2
Cc1cccc(NC(=O)CSc2nc3c(oc4ccccc43)c(=O)n2C(C)C)c1	.	-14	.	1	3	-4
CCN(CC)C(=O)Cn1cc(C(=O)C(=O)NCCc2ccc(S(N)(=O)=O)cc2)c2ccccc21	0%	-74*	-4	2	1	-13
Cc1cc2ccccc2n1CCNC(=O)C(C)Oc1ccccc1 (stereo not given)	13%	20	-60*	14	-18	8
CCNC(C(=O)c1c[nH]c2c(CC)cccc12)c1ccccc1 (stereo not given)	?	-11	-14	63*	-15	-6
COc1ccc(-c2cc(-c3cccs3)c(C#N)c(SCC(=O)NCc3ccccc3OC)n2)cc1	11%	-36*	15	6	-2	3
CN(c1ccccc1)S(=O)(=O)c1ccc(C(=O)Nc2nnc(-c3ccco3)o2)cc1	-1%	-32*	-18	4	-13	-2
CC(C)c1ccc(OCC(=O)N2CCN(C(=O)c3ccco3)CC2)cc1	4%	16	-1	2	1	-23
Cc1ccc(-n2c(=O)c3ccc(C(=O)NCc4ccccc4Cl)cc3n(CC(=O)Nc3ccc(C)cc3C)c2=O)cc1	.	-17	.	2	4	2
COc1ccc(N2CCN(C(=O)NC3CC(=O)N(c4ccc(OC)cc4)C3)CC2)cc1 (stereo not given)	-17%	-45*	5	5	2	-7
Cc1ccc2nc(NCc3ccccc3)c3nnnn3c2c1	.	8	.	1	-10	-1
COc1cc(OC)c2c(-c3ccccc3)cc(=O)oc2c1C(CC(=O)N1CCN(c2ccccc2)CC1)c1ccc(N(C)C)cc1 (stereo not given)	?	-13	?	-1	-2	-5
CCN(CC)c1cc2c(cc1F)c(=O)c(S(=O)(=O)c1cc(C)ccc1C)cn2Cc1ccccc1	.	1	.	1	0	-4
Cc1ccc(CN2CCNC(=O)C2CC(=O)N(C)C2CCOCC2)cc1 (stereo not given)	2%	-33*	2	2	-3	-6
COc1ccc(OC)c(CN2CCCCCC2)c1	2%	16	0	4	-9	-3
CC(C)C[C@@H](CN)NC(=O)c1nc[nH]c1C(=O)N[C@@H](CC(C)C)C(=O)CNC[C@H](C)NC(=O)c1nc[nH]c1C(=O)N[C@@H](CC(=O)O)C(=O)O	.	.	2	.	46*	.
Cc1cccc(N(C)S(=O)(=O)c2ccc(-c3cnc(C4CC4)o3)cc2)c1	?	-38*	-23	9	-3	-10
CCCNC(=S)N1CCC(C(=O)c2ccc3c(c2)OCCO3)CC1	-5%	-34*	12	15	6	-9
CCOc1ccc(C(=O)NC(C)CCc2ccccc2)cc1 (stereo not given)	-11%	-25	-1	7	-1	-2
O=S(=O)(Nc1cccnc1)c1ccc(Cl)c(C(F)(F)F)c1	.	-38*	-51*	1	-2	-7
COc1ccc(Cl)cc1C(=O)NNC(=S)NC(=O)c1cc(-c2ccc(Cl)cc2)nc2ccccc12	-1%	-9	-61*	10	-5	4
C#CCOCCOCCOCCNc1nc(N2CCOCC2)nc(N2CCN(C(=O)CCCCCCCCCCNC(=O)[C@@H]([C@H](C)CC)n3cc(CCCCCN)nn3)CC2)n1	-12%	13	-23	2	0	-2
O=C(O)c1cc(O)c2c(c1)[C@H]([C@H]1c3cc(C(=O)O)cc(O)c3C(=O)c3c(O[C@@H]4O[C@H](CO)[C@@H](O)[C@H](O)[C@H]4O)cccc31)c1cccc(OC3O[C@H](CO)[C@@H](O)[C@H](O)[C@H]3O)c1C2=O (stereo not given in full)	5%	6	-13	-2	0	-1
O=C(O)c1cccc(-c2ccc(/C=N/Nc3ccc([N+](=O)[O-])cc3)o2)c1	?	4	-27	103*	-5	3
CC(NC(=O)Nc1cccnc1)(C(F)(F)F)C(F)(F)F	-2%	10	0	2	-1	-5
CCOC(=O)c1cnc(Nc2nc3ccccc3o2)nc1CSC(=S)N(CC)CC	0.58µM*	-3	-60*	2	-8	0
COc1ccc2c(c1OC)C[N+]1([O-])CCc3cc4c(cc3C1C2)OCO4 (stereo not given)	8%	-38*	?	3	-38	-2

Bioassay records deposited in PubChem by National Center for Advancing Translational Sciences (NCATS).
